Compound activity: PubChem BioAssay, Center for Chemical Genomics, University of Michigan
Dicer inh: inhibitors of human Dicer processing of pre-microRNA | AID 1347074 | z-score at 25 µM | Q9UPY3 | cat-ELCCA pre-miR-21 Dicer processing, chemiluminescence; stronger effect = higher value | 47,000 compounds, 6% hits; in the data active means z-score above about 3, passing the limit was not always enough;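 further: plate controls were vehicle for no effect and no enzyme for full effect; higher signal means more uncleaved substrate so more Dicer inhibition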
Starred values were filed as active, the others as inactive. The full list was thinned out, with hits kept by preference.

Results for Cc1nc2ccccc2c(C(=O)O)c1C(=O)O ?
Dicer inh: -1.6

Results for O=C(NCC1CCCO1)C1Sc2nnc(-c3ccccc3)n2NC1c1ccc(Cl)cc1 (stereo not given) ?
Dicer inh: 1.7

How did Cn1c(CNc2nc3ccccc3n2CCN2CCOCC2)nc2ccccc21 do in these assays?
Dicer inh: -0.51

Results for CC(C)c1ccc(N2C(=O)/C(=C/N(C)C)SC2=S)cc1 ?
Dicer inh: 0.36

Results for Cc1cc(C)n2nc(C)c(-c3ccc(Cl)cc3)c2n1 ?
Dicer inh: 1.9

How did COc1cccc(C2C3=C(CC(c4ccccc4)CC3=O)Nc3ccccc3N2C(=O)C2CC2)c1 (stereo not given) do in these assays?
Dicer inh: 3.7*

What do the screens show for `CN(C)/C=N/c1nnc(SCC(=O)Nc2ccc(F)cc2F)s1`?
Dicer inh: -1

What do the screens show for `O=C(CSc1nnc2sc3ccccc3n12)N1CCN(c2ccccc2)CC1`?
Dicer inh: 3.7*

What do the screens show for `CCOc1ccc(N2C(=O)C3C(c4ccc(C)cc4)OC4(C(=O)c5ccccc5C4=O)C3C2=O)cc1` (stereo not given)?
Dicer inh: 3.4*

Results for N#Cc1c(NC(=O)c2ccc(Cl)cc2)sc2c1CCCC2 ?
Dicer inh: 1.4

How did COc1ccccc1-c1nc2ccccc2c(=O)o1 do in these assays?
Dicer inh: -1.8

What do the screens show for `N#CCS(=O)(=O)c1ccc(C(F)(F)F)cn1`?
Dicer inh: -0.44

Results for CC(=O)C(C)(C)OC(=O)NCc1cccs1 ?
Dicer inh: -3.2

Results for CC1CC2(CC(C)(c3csc(Nc4ccccc4)n3)OC2=O)C(=O)O1 (stereo not given) ?
Dicer inh: 4.9*

Results for O=C(CSc1nc2ccccc2s1)NCc1ccco1 ?
Dicer inh: -1.3

Results for Clc1cc(NCc2ccc3c(c2)OCO3)ccc1N1CCOCC1 ?
Dicer inh: 6.9*

What do the screens show for `O=C(CSc1nn2cnnc2s1)N(C1CCCCC1)C1CCCCC1`?
Dicer inh: 2

Results for CO/N=C1\CC(C)(C)Cc2c(-c3ccn(C(=O)Nc4cccc(Cl)c4)n3)sc(SC)c21 ?
Dicer inh: 0.56

Results for Nc1cccc(Cl)c1Oc1ccc(S(=O)(=O)N2CCOCC2)cc1 ?
Dicer inh: -0.27

What do the screens show for `CCCCc1c(C)nc(SC)[nH]c1=O`?
Dicer inh: 5.3*

Results for COc1ccc(O)c(C2=NN3C(C2)c2cc(Br)ccc2OC3c2cccnc2)c1 (stereo not given) ?
Dicer inh: 3.1

How did COc1ccc(Br)c(C(=O)NN)c1 do in these assays?
Dicer inh: 0

Results for CSc1nnc2c(n1)OC(c1cccc(O)c1)Nc1ccccc1-2 (stereo not given) ?
Dicer inh: 0.05

How did CCOC(=O)Cn1c(NCc2ccccc2)nc2c1c(=O)n(C)c(=O)n2C do in these assays?
Dicer inh: -0.41

How did O=C(Nc1ccc(Cl)cc1)c1cncc(C#Cc2ccccc2)c1 do in these assays?
Dicer inh: 2

How did CN(C)Cc1c(O)ccc2c(=O)c(Oc3ccc4ccccc4c3)c(C(F)(F)F)oc12 do in these assays?
Dicer inh: -0.51

Results for CCN(CC)CCn1c(NCc2ccc(N(C)C)cc2)nc2ccccc21 ?
Dicer inh: 4.4*

How did Cc1ccc(-c2nc3ccccc3[nH]2)cc1 do in these assays?
Dicer inh: 0.21

Results for NNC(=S)Nc1ccc(Br)c(Cl)c1 ?
Dicer inh: 5

What do the screens show for `Clc1ccc(-c2nnc3sc(-c4cccs4)nn23)cc1`?
Dicer inh: 0.22

Results for O=[N+]([O-])c1c(Nc2cccc(C(F)(F)F)c2)ncnc1Nc1cccc(C(F)(F)F)c1 ?
Dicer inh: -0.15

What do the screens show for `Cn1cnc([N+](=O)[O-])c1N1CCC(C(N)=O)CC1`?
Dicer inh: -1.6

Results for Cc1ccc(N2CC(O)=C(c3nc4ccccc4c(=O)[nH]3)C2=N)cc1Cl ?
Dicer inh: -0.15

How did Cc1cc(NNC(=O)c2ccccc2Cl)nc2c1c(C)nn2C do in these assays?
Dicer inh: -0.63

What do the screens show for `CC1=NN(c2ccccc2)C(=O)/C1=C1/SC(C(=O)c2ccccc2)=NN1c1ccc(Cl)cc1`?
Dicer inh: -1.2

How did Nc1ncnc2c1ncn2CCNCc1ccc2c(c1)OCO2 do in these assays?
Dicer inh: -0.65

What do the screens show for `COc1ccc(C2CC(=O)C3=C(C2)Nc2ccccc2NC3c2cccc(O)c2)cc1` (stereo not given)?
Dicer inh: 0.54

What do the screens show for `COc1cc(C2N3CC4(C)CN2CC(C)(C3)C4)ccc1O` (stereo not given)?
Dicer inh: 2.7

How did Fc1ccccc1CN1CCN(C2CCCC2)CC1 do in these assays?
Dicer inh: 5.3*

How did CC(C)S(=O)(=O)C/C(N)=N/OC(=O)c1cc(Cl)cc(Cl)c1 do in these assays?
Dicer inh: 5.4*

What do the screens show for `O=C1C(=O)N(c2cccnc2)C(c2ccc(Cl)cc2)/C1=C(\O)c1ccc(Cl)cc1` (stereo not given)?
Dicer inh: 1.2

How did CCC(=O)N1CC2(CC)CN(C(=O)CC)CC(CC)(C1)C2=O do in these assays?
Dicer inh: 0.71

Results for COC(=O)c1c(NC(=O)c2cc(OC)cc(OC)c2)sc2c1CCC2 ?
Dicer inh: 0.77

How did CN1N=C(c2ccccc2)CSC1=Nc1ccc(Cl)cc1 do in these assays?
Dicer inh: -0.05

How did Cc1csc2sc(C(=O)Oc3ccc(Cl)cc3)c(C)c12 do in these assays?
Dicer inh: 0.29

How did CC(C)(C)CC(C)(C)NC(=O)/C=C/C(=O)O do in these assays?
Dicer inh: 0.58

Results for CN(C)/C=C(\C#N)C(=O)c1ccccc1 ?
Dicer inh: 1.6

Results for c1ccc2c(c1)N=C(NNC1=Nc3ccccc3SC1)CS2 ?
Dicer inh: 3.8*

How did CCOC(=O)c1sc(=S)n(-c2ccc(OC)cc2)c1C do in these assays?
Dicer inh: 4.2*

What do the screens show for `CCOC(=O)CN1C(=O)C(O)(CC(=O)c2ccc3c(c2)OCO3)c2ccccc21` (stereo not given)?
Dicer inh: 0.9

Results for C=CCOc1ccc(C2C(C#N)=C(N)Oc3cc(O)ccc32)cc1Cl (stereo not given) ?
Dicer inh: 13

Results for Cc1c(-c2ccnc(N)n2)nnn1-c1ccc(Cl)cc1Cl ?
Dicer inh: 0.21

What do the screens show for `O=C(O)C1C2C=CC3(CN(Cc4ccccc4)C(=O)C13)O2` (stereo not given)?
Dicer inh: 3.2*

Results for CC(=O)NNC(=O)C(C)n1nnc(-c2cc(C(F)(F)F)cc(C(F)(F)F)c2)n1 (stereo not given) ?
Dicer inh: -0.56

How did O=C(CCC(=O)OCC(=O)c1cccs1)Nc1cccc2cccnc12 do in these assays?
Dicer inh: 4.3*

Results for COC(=O)c1sccc1Oc1ccc(C(F)(F)F)cc1NC(=O)Nc1c(Cl)cc(Cl)cc1Cl ?
Dicer inh: 1.2

What do the screens show for `O=C(c1cccs1)C1C(c2ccccc2)C([N+](=O)[O-])C2C=Cc3ccccc3N21` (stereo not given)?
Dicer inh: 0.84
